Records with an inconclusive call do not appear. Calls of active or inactive are those of the source. Unless noted, calls follow the shape of the dose curve; as a rule, active = well fitted curve in the direction sought with a large enough effect; inconclusive = small, poorly fitted or top-dose-only effect, or another doubt; inactive = no such curve, though single readings can be large; an effect the other way counts as inactive or inconclusive.
What was measured:
[1] = qHTS of Trypanosoma Brucei Inhibitors: LOPAC Validation (AID 624147)
How it was run: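 Readout: single end-point luminescence (Kinase-Glo Plus, 10 min). Reaction conditions were TbPYK/substrate plus 130 uM ADP, 45 min at RT, pH 7.2 TEA buffer. No-enzyme wells served as controls, and data were normalized before concentration-response fitting.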

[2] = target: Glucagon-like peptide 1 receptor (Homo sapiens) (UniProt P43220); test: qHTS of GLP-1 Receptor Agonists: LOPAC Validation (AID 624148);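 also: higher luminescence signal means agonism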
Glucagon-like peptide 1 receptor (Homo sapiens), sequence (P43220 whole entry, looked up): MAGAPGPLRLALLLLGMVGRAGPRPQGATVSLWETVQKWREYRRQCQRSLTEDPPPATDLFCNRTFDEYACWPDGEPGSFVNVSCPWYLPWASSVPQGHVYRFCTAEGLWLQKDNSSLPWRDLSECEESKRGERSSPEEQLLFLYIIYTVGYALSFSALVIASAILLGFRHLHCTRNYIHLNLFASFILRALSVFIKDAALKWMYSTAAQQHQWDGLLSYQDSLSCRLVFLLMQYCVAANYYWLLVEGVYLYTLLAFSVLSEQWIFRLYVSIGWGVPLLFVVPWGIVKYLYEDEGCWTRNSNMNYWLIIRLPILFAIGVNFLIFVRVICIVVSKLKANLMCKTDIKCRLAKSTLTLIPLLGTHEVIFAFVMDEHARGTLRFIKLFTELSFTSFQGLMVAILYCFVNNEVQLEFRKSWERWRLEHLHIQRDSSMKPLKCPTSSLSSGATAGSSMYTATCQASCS
How it was run: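 HEK293 cells stably co-expressing a cAMP-responsive luciferase reporter and a hypersensitive GLP-1R were plated 12 h at 37 °C and exposed to compounds for 4-6 hr at 37 °C, 5% CO2. Luminescence was read 12 min after adding detection reagent.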

[3] = qHTS of Nrf2 Activators: LOPAC Validation (AID 624149)
How it was run: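 Cells (AREc32_Fluc) are plated at 1000 per well in OPTI-MEM containing 5% FBS and left overnight. Compounds are pinned in and incubated 24 hr at 37 deg C, and firefly luciferase is detected with Steady-Glo.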

[4] = target: Luciferin 4-monooxygenase (Photinus pyralis) (UniProt P08659); test: Biochemical firefly luciferase enzyme assay for NPC (AID 624030);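 also: purified P. pyralis luciferase at 10 nM with luciferin and ATP substrate; series mostly up to about 59 µM; nearly all actives have a fitted effect of over 70% in size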
Luciferin 4-monooxygenase (Photinus pyralis), sequence (P08659 whole entry, looked up): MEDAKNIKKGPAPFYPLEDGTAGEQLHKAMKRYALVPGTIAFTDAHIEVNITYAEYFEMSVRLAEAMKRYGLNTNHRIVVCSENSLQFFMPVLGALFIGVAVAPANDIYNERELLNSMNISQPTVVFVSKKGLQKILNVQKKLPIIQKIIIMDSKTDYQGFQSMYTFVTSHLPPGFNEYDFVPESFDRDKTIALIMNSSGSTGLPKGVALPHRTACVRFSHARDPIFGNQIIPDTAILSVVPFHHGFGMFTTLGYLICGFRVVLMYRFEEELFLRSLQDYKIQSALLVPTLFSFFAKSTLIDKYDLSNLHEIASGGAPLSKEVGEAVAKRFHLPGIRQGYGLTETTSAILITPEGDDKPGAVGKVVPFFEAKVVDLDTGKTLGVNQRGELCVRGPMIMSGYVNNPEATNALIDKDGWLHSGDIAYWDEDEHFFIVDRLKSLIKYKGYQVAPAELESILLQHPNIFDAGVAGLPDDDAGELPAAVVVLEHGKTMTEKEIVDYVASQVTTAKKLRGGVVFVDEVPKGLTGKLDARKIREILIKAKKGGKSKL
How it was run: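 Counter-screen for direct inhibition of the luciferase enzyme by approved-drug library compounds, run at 10 nM enzyme in 50 mM Tris acetate (final). Luminescence was read within 5 min of enzyme-buffer addition and normalized to PTC124 versus DMSO (0%).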

[5] = S16 Schwann cell viability assay (CellTiter-Glo assay) (AID 624031); also: nearly all actives have a fitted effect of over 70% in size; also: potency is read from the fitted curve at half-maximal effect
How it was run: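 Parental S16 cells, 24 h compound, 37 °C. ATP-luminescence viability; DMSO = 0% activity, empty wells as reference; curves classified by fit quality and efficacy.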

[6] = S16 Schwann cell PMP22 intronic element firefly luciferase assay (AID 624032); also: nearly all actives have a fitted effect of over 30% in size; also: potency is read from the fitted curve at half-maximal effect
How it was run: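 Rat S16 Schwann cells stably carrying a PMP22 intronic element-driven Fluc reporter were seeded overnight, then exposed to compounds for 24 h at 37 °C. Luminescence was normalized to PTC124 (positive control) and DMSO (0% activity).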

[7] = target: Glutaminase kidney isoform, mitochondrial (Homo sapiens) (UniProt O94925); test: qHTS for Inhibitors of Glutaminase (GLS): LOPAC Validation (AID 624146); also: nearly all actives have a fitted effect of over 60% in size; also: potency is read from the fitted curve at half-maximal effect
Glutaminase kidney isoform, mitochondrial (Homo sapiens), sequence (O94925 whole entry, looked up, canonical isoform): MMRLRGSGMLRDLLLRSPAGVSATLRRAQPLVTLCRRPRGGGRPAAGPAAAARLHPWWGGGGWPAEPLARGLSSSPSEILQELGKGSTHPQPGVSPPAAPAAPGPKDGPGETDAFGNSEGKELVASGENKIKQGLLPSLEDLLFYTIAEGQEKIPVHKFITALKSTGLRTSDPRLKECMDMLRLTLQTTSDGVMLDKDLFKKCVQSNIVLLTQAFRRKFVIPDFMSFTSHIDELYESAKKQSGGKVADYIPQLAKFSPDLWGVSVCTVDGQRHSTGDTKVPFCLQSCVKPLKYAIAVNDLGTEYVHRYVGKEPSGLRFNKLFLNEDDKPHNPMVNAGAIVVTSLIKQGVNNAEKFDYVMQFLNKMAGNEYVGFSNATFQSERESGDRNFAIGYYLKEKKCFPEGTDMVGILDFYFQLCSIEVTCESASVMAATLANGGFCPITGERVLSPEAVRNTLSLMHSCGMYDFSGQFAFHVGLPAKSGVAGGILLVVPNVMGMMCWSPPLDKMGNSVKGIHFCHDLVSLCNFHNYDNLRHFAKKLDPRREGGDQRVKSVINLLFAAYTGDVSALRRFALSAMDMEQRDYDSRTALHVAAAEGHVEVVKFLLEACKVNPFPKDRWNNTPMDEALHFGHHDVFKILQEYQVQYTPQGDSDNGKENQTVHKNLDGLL
How it was run: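 hKGA in 45 mM KH2PO4 pH 8.2, 0.02% Tween-20 with pin-transferred compounds; 1 mM L-glutamine (stock) plus glutamate oxidase/HRP/Amplex Red coupling added. Fluorescence read initially and after 30 min at RT.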

[8] = target: Voltage-gated inwardly rectifying potassium channel KCNH2 (Homo sapiens) (UniProt Q12809); test: qHTS Assay for Small Molecule Inhibitors of the Human hERG Channel Activity (AID 588834);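 also: top concentration of the series differs between compounds; lower thallium flux fluorescence means stronger hERG block; nearly all actives have a fitted effect of over 50% in size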
Voltage-gated inwardly rectifying potassium channel KCNH2 (Homo sapiens), sequence (Q12809 whole entry, looked up): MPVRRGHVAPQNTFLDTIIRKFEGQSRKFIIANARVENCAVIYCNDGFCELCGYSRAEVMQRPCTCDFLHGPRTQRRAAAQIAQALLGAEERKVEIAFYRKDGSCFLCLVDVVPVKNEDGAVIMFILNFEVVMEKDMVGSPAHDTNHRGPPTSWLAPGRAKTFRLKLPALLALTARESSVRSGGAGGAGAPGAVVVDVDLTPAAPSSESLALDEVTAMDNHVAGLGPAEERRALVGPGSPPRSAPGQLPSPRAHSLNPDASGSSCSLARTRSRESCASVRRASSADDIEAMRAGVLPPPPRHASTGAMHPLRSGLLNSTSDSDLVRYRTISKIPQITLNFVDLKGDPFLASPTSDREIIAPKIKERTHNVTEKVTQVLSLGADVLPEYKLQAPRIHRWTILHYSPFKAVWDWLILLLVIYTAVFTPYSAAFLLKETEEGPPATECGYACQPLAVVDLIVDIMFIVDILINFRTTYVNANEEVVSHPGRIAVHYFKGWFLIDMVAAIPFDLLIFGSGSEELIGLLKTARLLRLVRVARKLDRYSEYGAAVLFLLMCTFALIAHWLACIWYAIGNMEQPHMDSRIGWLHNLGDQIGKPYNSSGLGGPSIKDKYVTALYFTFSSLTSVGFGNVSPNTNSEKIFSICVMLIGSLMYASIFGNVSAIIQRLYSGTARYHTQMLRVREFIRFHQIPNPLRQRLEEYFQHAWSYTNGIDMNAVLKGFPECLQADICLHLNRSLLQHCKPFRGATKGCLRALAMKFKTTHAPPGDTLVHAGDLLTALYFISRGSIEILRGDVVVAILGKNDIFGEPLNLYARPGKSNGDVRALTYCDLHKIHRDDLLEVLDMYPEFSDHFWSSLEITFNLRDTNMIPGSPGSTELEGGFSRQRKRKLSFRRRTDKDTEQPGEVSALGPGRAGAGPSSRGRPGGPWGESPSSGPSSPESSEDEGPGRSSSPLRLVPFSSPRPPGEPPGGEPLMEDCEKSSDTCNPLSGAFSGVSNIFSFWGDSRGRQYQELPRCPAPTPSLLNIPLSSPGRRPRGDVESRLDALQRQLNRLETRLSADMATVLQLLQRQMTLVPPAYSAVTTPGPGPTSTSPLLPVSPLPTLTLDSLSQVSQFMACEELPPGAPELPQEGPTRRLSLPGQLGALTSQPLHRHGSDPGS
How it was run: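 In hERG-transduced U2OS cells, dye-loaded for 1 hr at room temperature in dark, test compounds incubated 10 min at 37 °C before thallium stimulation. AC50 values derived by Hill modelling of concentration-response.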

[9] = S16 Schwann cell PMP22 intronic element beta-lactamase assay (AID 624044; calls by dose curve; also: nearly all actives have a fitted effect of over 15% in size; also: potency is read from the fitted curve at half-maximal effect)
How it was run: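 Beta-lactamase reporter under a PMP22 intronic regulatory element in stable S16 rat Schwann cells; 24 h compound exposure. 460 nm blue signal normalized between DMSO (0%) and potassium clavulanate, with 535 nm FRET tracking viability; curves classed by r2 and response.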

Measured: Potency

C[C@@H](O)[C@H]1C(=O)N2C(C(=O)O)=C(SCCN=CN)C[C@H]12
inactive: [1] | [2] | [3]

CC(C)(C)c1ccc(C(=O)CCCN2CCC(OC(c3ccccc3)c3ccccc3)CC2)cc1
active: [5] 20.3 µM | [6] 20.3 µM
inactive: [4] | [7] | [1] | [2] | [3]

c1ccc2c(c1)CCCC2C1=NCCN1 (configuration not stated)
inactive: [8] | [7] | [1] | [2] | [3]

CCc1c(C)[nH]c2c1C(=O)C(CN1CCOCC1)CC2 (configuration not stated)
inactive: [8] | [1] | [2] | [3]

CC(C)NCC(O)c1cc(O)cc(O)c1 (configuration not stated)
active: [7] 7.08 µM
inactive: [8] | [1] | [3]

CCN(CC)CCNC(=O)c1cc(S(C)(=O)=O)ccc1OC
inactive: [4] | [5] | [6] | [7] | [1] | [2] | [3]

CCOC(=O)C1=C(C)NC(C)=C(C(=O)OC)C1c1cccc(Cl)c1Cl (configuration not stated)
inactive: [4] | [5] | [9] | [7] | [1] | [2] | [3]

c1cc(CN2CCCCC2)cc(OCCCNc2nc3ccccc3s2)c1
inactive: [4] | [6] | [9] | [7] | [1] | [2] | [3]

CCCCCCCC/C=C\CCCCCCCC(=O)NCc1ccc(O)c(OC)c1
inactive: [4] | [5] | [1] | [2] | [3]
active: [6] 4.55 µM | [9] 12.6 µM

CN(C)CC/C=C1\c2ccccc2COc2ccccc21
inactive: [4] | [7] | [1] | [2] | [3]

CN1C[C@H](C(=O)N[C@]2(C)O[C@@]3(O)[C@@H]4CCCN4C(=O)[C@H](Cc4ccccc4)N3C2=O)C[C@@H]2c3cccc4[nH]cc(c34)C[C@H]21
inactive: [4] | [9] | [7] | [1] | [2] | [3]

CN(C)[C@@H]1C(=O)C(C(N)=O)=C(O)[C@@]2(O)C(=O)C3=C(O)c4c(O)ccc(Cl)c4[C@@H](O)[C@H]3C[C@@H]12
inactive: [8] | [1] | [2] | [3]

CCN(CC)CCNC(=O)c1ccc(NC(C)=O)cc1
inactive: [4] | [5] | [6] | [7] | [1] | [2] | [3]

COCC(=O)O[C@]1(CCN(C)CCCc2nc3ccccc3[nH]2)CCc2cc(F)ccc2[C@@H]1C(C)C
inactive: [4] | [7] | [1] | [2] | [3]
active: [5] 10.2 µM | [6] 10.2 µM | [9] 25.1 µM

CN1C(=O)CC[C@H]1c1cccnc1
inactive: [8] | [7] | [1] | [2] | [3]

C[C@]12CC[C@@H]3c4ccc(O)cc4C[C@@H](CCCCCCCCCS(=O)CCCC(F)(F)C(F)(F)F)[C@H]3[C@@H]1CC[C@@H]2O (some centres not stated)
inactive: [8] | [1] | [2] | [3]

COCCCC/C(=N\OCCN)c1ccc(C(F)(F)F)cc1
inactive: [7] | [1] | [2] | [3]

COc1ccc([C@@H]2Sc3ccccc3N(CCN(C)C)C(=O)[C@@H]2OC(C)=O)cc1
inactive: [4] | [5] | [6] | [7] | [1] | [2] | [3]

CCN(CC)CC(=O)Nc1c(C)cccc1C
inactive: [4] | [5] | [6] | [9] | [7] | [1] | [2] | [3]

OC(CCN1CCCCC1)(c1ccccc1)C1CCCCC1 (configuration not stated)
inactive: [4] | [5] | [6] | [7] | [1] | [2] | [3]

O=C1CC2(CCCC2)CC(=O)N1CCCCN1CCN(c2ncccn2)CC1
inactive: [4] | [5] | [6] | [7] | [1] | [2] | [3]

C(=C\c1ccccc1)/CN1CCN(C(c2ccccc2)c2ccccc2)CC1
inactive: [7] | [1] | [2] | [3]

Source: PubChem BioAssay (NCATS)
